The text below walks through data of PubChem BioAssay (EPA / NIEHS).

Results filed as inconclusive are left out. Active and inactive are the calls of the source. Rule for the calls, unless noted: active = hit-call score of the fitted dose curve at least 0.9, where 1 is the maximum; inconclusive = response in the unintended direction; inactive = score below 0.9.

A short description of experiment [1]: CCTE_Shafer_MEA_acute_AB: CCTE's Alamar Blue Assay for Cytotoxicity in the Neural Acute Assay, Shafer Lab (AID 2284069).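 Note: active compounds lower the viability signal compared with DMSO wells.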 A digest of the protocol:
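Primary rat cortical neurons on MEA plates, exposed acutely after baseline recording on day 13 or 15 post-plating. Viability by CellTiter Blue resazurin reduction (1:6 reagent dilution), fluorescence 544/590 nm; loss of signal versus DMSO.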
A general note: The colour change of resazurin is a common sign of viable cells or microbes.

A short description of experiment [2]: CCTE_Shafer_MEA_dev_LDH: CCTE's Lactate Dehydrogenase Assay for Cytotoxicity in the Neural Network Formation Assay, Shafer Lab (AID 2284068).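 Note: exposure for twelve days from plating with re-dosing on DIV 5 and 9.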 A digest of the protocol:
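Primary rat cortical neurons were plated on PEI/laminin MEA plates and exposed from day 0 for twelve days, with compound renewed at DIV 5 and 9. Cytotoxicity was determined by spectrophotometric LDH assay relative to DMSO.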

Experiment [3] can be described thus: CCTE_Shafer_MEA_dev_mutual_information_norm: CCTE's Neural Network Formation Assay for Mutual Information Normalization, Shafer Lab (AID 2284091; active = hit-call score of the fitted dose curve at least 0.9, where 1 is the maximum; inactive = score below 0.9). An outline of the steps: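 Developing rat cortical networks on 16-electrode MEA wells are treated throughout formation (DIV 0–12). Shared electrode information is recorded four times, converted to area-under-curve, and fitted for decreases against DMSO vehicle.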

Experiment [4] is described as follows: CCTE_Shafer_MEA_dev_correlation_coefficient_mean: CCTE's Neural Network Formation Assay for Mean Correlation Coefficient, Shafer Lab (AID 2284093; active = hit-call score of the fitted dose curve at least 0.9, where 1 is the maximum; inactive = score below 0.9;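 for AC50: well mean pairwise spike train correlation integrated as AUC over recording days 5 to 12; potency fitted for loss of correlation relative to DMSO vehicle wells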). An outline of the steps:
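Spontaneous activity recorded on days 5, 7, 9 and 12 post-plating; pairwise spike correlations are averaged across active electrodes and collapsed to an area-under-curve. Rat cortical cultures are dosed from plating through 12 days, with compound renewed at media changes.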

Experiment [5] is described as follows: CCTE_Shafer_MEA_dev_AB: CCTE's Alamar Blue Assay for Cytotoxicity in the Neural Network Formation Assay, Shafer Lab (AID 2284083).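 Note: twelve days of exposure from plating with re-dosing on DIV 5 and 9.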 An outline of the steps:
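Primary rat cortical neurons on PEI-coated 48-well MEA plates, 1.5 x 10^5 cells/well in laminin drop; compound exposure from day 0 of plating for twelve days, renewed at medium changes on DIV 5 and 9. Viability read as resazurin reduction by fluorescence, relative to DMSO.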

A further experiment deals with DIO3 (gene 1735). Put plainly: CCTE_GLTED_hDIO3: CCTE's human Deiodinase 3 (DIO3) Inhibition Assay, Great Lakes Toxicology and Ecology Division (GLTED) Lab (AID 2284055).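 For AC50: potency is for inhibition seen as loss of released iodide signal.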 An outline of the steps:
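Enzyme activity is tracked as iodide release from substrate by recombinant human DIO3 over 3 h with chemical present. A second Sandell-Kolthoff step converts iodide to an absorbance signal, fitted relative to DMSO.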

Experiment [6] can be described thus: CCTE_Shafer_MEA_acute_LDH: CCTE's Lactate Dehydrogenase Assay for Cytotoxicity in the Neural Acute Assay, Shafer Lab (AID 2284086).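 Note: active means LDH release rises above DMSO vehicle level.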 An outline of the steps:
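Released lactate dehydrogenase, read at 490 nm, indicated cytotoxicity after acute 40-min compound treatment of rat cortical neuron networks grown on 48-well MEA plates.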

Experiment [7] can be described thus: UKN5_HCS_SBAD2_cell_viability: Viability Assessment in the University of Konstanz (UKN) Leist Lab Neurite Outgrowth Assay in human iPSC-derived immature Dorsal Root Ganglia Neurons (UKN5) (AID 2284056; active = hit-call score of the fitted dose curve at least 0.9, where 1 is the maximum; inactive = score below 0.9). A digest of the protocol:
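iPSC-derived immature peripheral neurons (SBAD2) seeded on Matrigel with CHIR99021, SU5402 and DAPT, dosed 1 h later for 24 h. Viability from Hoechst H-33342 and calcein-AM live staining, high-content imaging; bidirectional fit versus DMSO.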

A short description of experiment [8]: UKN5_HCS_SBAD2_neurite_outgrowth: University of Konstanz (UKN) Leist Lab Neurite Outgrowth Assay in human iPSC-derived immature Dorsal Root Ganglia Neurons (UKN5) (AID 2284070; active = hit-call score of the fitted dose curve at least 0.9, where 1 is the maximum; inactive = score below 0.9). Particulars: actives raise or lower the signal. An outline of the steps: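 SBAD2 neurons, 24 h compound treatment, calcein-AM neurite area via HCS imaging; DMSO baseline, gain or loss of signal.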

The nature of experiment [9]: UKN2_HCS_IMR90_neural_migration: University of Konstanz (UKN) Leist Lab Neural Crest Cell Migration Assay in human induced IMR90 Pluripotent Stem Cells (UKN2) (AID 2284204; active = hit-call score of the fitted dose curve at least 0.9, where 1 is the maximum; inactive = score below 0.9). Particulars: actives raise or lower the signal. An outline of the steps: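 Migration of human IMR90-derived neural crest cells into a stopper-defined gap is imaged after 24 h chemical treatment. Activity is fitted bidirectionally relative to DMSO.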

Experiment [10] can be described thus: UKN4_HCS_LUHMES_neurite_outgrowth: University of Konstanz (UKN) Leist Lab Neurite Outgrowth Assay in human LUHMES cells (UKN4) (AID 2284206; active = hit-call score of the fitted dose curve at least 0.9, where 1 is the maximum; inactive = score below 0.9). Particulars: actives raise or lower the signal. An outline of the steps:
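2-day-differentiated LUHMES, 24 h cpd exposure, live calcein-AM + H-33342 stain, HCS fluorescence imaging of neurite area; DMSO = baseline, bidirectional fit.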

Experiment [11] is described as follows: IUF_NPC1b_proliferation_BrdU_72hr: Leibniz Research Institute for Environmental Medicine (IUF) 72-hour Neural Progenitor Cell Bromodeoxyuridine (BrdU) Proliferation Assay (NPC1b) (AID 2284207; active = hit-call score of the fitted dose curve at least 0.9, where 1 is the maximum; inactive = score below 0.9). An outline of the steps: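 Proliferation of primary human neural progenitor cells: 72 h compound treatment at 37C, 5% CO2, pH 7.2-7.6, in EGF/FGF-containing medium. Readout is BrdU uptake (last 16 h) by chemiluminescent ELISA, normalised to DMSO.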

Experiment [12] is described as follows: IUF_NPC1a_proliferation_area_72hr: Leibniz Research Institute for Environmental Medicine (IUF) 72-hour Neural Progenitor Cell Proliferation Area Assay (NPC1a) (AID 2284208; active = hit-call score of the fitted dose curve at least 0.9, where 1 is the maximum; inactive = score below 0.9). A digest of the protocol:
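Single 0.25–0.35 mm human fetal neural progenitor spheres in proliferation medium with EGF and FGF, exposed 72 h from plating without renewal at 37C, pH 7.2-7.6. Sphere area growth measured by automated phase-contrast imaging, relative to DMSO.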

A short description of experiment [13]: IUF_NPC1_viability_72hr: Viability Assessment at 72 hours in the Leibniz Research Institute for Environmental Medicine (IUF) Neural Progenitor Cell Proliferation Assay (NPC1) (AID 2284209; active = hit-call score of the fitted dose curve at least 0.9, where 1 is the maximum; inactive = score below 0.9). An outline of the steps: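 Each well receives one 0.3 mm progenitor sphere from fetal brain cortex; test chemical is added at plating and left three days. Viability comes from alamar blue fluorescence, multiplexed with LDH and BrdU readouts in the same well.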

Experiment [14] can be described thus: CCTE_Mundy_HCI_Cortical_Synap_Neur_Matur_NeuriteSpotCountPerNeuriteLength: CCTE's Synaptogenesis and Neurite Maturation Assay in rat cortical cells for Neurite Spot Count per Neurite Length, Mundy Lab (AID 2284210; active = hit-call score of the fitted dose curve at least 0.9, where 1 is the maximum; inactive = score below 0.9). An outline of the steps:
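Primary rat cortical neurons, compound exposure DIV 7–12, 288.33 h endpoint. Hoechst, anti-MAP2 and anti-synaptophysin labelling; neurite-associated puncta per neurite length scored by automated imaging relative to DMSO controls.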

The nature of experiment [15]: CCTE_Mundy_HCI_Cortical_NOG_NeuriteLength: CCTE's Neurite Outgrowth Assay in rat cortical cells for Neurite Length, Mundy Lab (AID 2284213; active = hit-call score of the fitted dose curve at least 0.9, where 1 is the maximum; inactive = score below 0.9). A digest of the protocol: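 Neurite length was read by high-content imaging of βIII-tubulin-labelled neurites in rat primary cortical cultures. Activity was fitted relative to DMSO.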
Experiment [16] can be described thus: CCTE_Mundy_HCI_Cortical_Synap_Neur_Matur_NeuriteLength: CCTE's Synaptogenesis and Neurite Maturation Assay in rat cortical cells for Neurite Length, Mundy Lab (AID 2284214; active = hit-call score of the fitted dose curve at least 0.9, where 1 is the maximum; inactive = score below 0.9). An outline of the steps:
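Neurite length in rat primary cortical cultures is imaged after MAP2, synaptophysin and Hoechst staining. Dosing starts DIV 7, ending DIV 12; DMSO serves as negative control and baseline.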

Experiment [17] can be described thus: CCTE_Mundy_HCI_Cortical_Synap_Neur_Matur_NeuriteSpotCountPerNeuron: CCTE's Synaptogenesis and Neurite Maturation Assay in rat cortical cells for Neurite Spot Count per Neuron Count, Mundy Lab (AID 2284215; active = hit-call score of the fitted dose curve at least 0.9, where 1 is the maximum; inactive = score below 0.9). An outline of the steps: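 Rat primary cortical cultures given AraC at DIV 5, dosed from DIV 7 to DIV 12 with media change. Fixed, stained for MAP2, synaptophysin and Hoechst; neurite-associated synaptophysin puncta per neuron quantified by high-content imaging versus DMSO.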

As to `CN(C)C=O`, the result in [1] was inactive.

Regarding `C=C(C)C(=O)OCCC(F)(F)C(F)(F)C(F)(F)C(F)(F)C(F)(F)C(F)(F)F`, the call in experiment [2], in experiment [3] and in experiment [4] was inactive.

Turning to `CCc1ccc(CCOc2ccc(CC3SC(=O)NC3=O)cc2)nc1` (configuration not stated), in experiment [1], the molecule was called inactive.

With `c1ccc2c(c1)Cc1ccccc1-2`, the result in experiment [2], in experiment [5], in [3] and in [4] was inactive.

For orientation: AC50 means the midpoint of the concentration-response curve, whichever way the signal moves. On to `CC(C)(C)c1ccc(O)c(C(C)(C)C)c1`, for which, in the experiment with DIO3 (gene 1735), the AC50 is 96.5 µM (active).

Take `CN1CCN(c2ccccc2/C=C2\SCCN(c3ccc(Cl)c(Cl)c3)C2=O)CC1`: the outcome (in the experiment with DIO3 (gene 1735); in experiment [1]; in experiment [6]) was inactive.

On to `CN1CCC[C@H]1c1cccnc1`, for which the molecule was called inactive in [7], in experiment [1], in experiment [8], in [3], in experiment [4] and in [9]. Also, the result in experiment [10], in experiment [11], in experiment [12], in [13], in [14] and in [15] was inactive. Also, the molecule was called inactive in experiment [16] and in experiment [17].

Consider `CCCCCCCCCCCCN1CCCC1=O`, for which the AC50 in the experiment on DIO3 (gene 1735) is 87.8 µM (active). Also, the molecule was called inactive in [6].

For `CCCOc1sc(C(=O)N2CCC(c3cc(CN)ccc3F)CC2)c(C)c1Br`, in experiment [6], the result was inactive.

Take `Oc1cc2ccccc2c2ccccc12`: the AC50 in experiment [1] was 8 µM (active).

Take `CC[C@H](c1ccc(O)cc1)[C@@H](CC)c1ccc(O)cc1`: in experiment [6], the outcome was inactive.

In the case of `OC1CCC(C2CCCCC2)CC1` (configuration not stated), the outcome in experiment [1] and in experiment [6] was inactive.

As for `OCCC(F)(F)C(F)(F)C(F)(F)C(F)(F)C(F)(F)C(F)(F)F`, the call in experiment [3] and in [4] was inactive.

Consider `ClC1=C(Cl)C(Cl)(Cl)C(Cl)=C1Cl`, for which the AC50 with DIO3 (gene 1735) was 3.14 µM (active).

For `OCCC(F)(F)C(F)(F)C(F)(F)C(F)(F)C(F)(F)C(F)(F)C(F)(F)C(F)(F)F`, the AC50 in [2] is 28.5 µM (active); in experiment [4], 23.4 µM (active). Besides, the molecule was called inactive in [1], in [5], in experiment [6] and in experiment [3].

Regarding `c1ccc2c(c1)ccc1ccccc12`, the molecule was called inactive in experiment [2], in experiment [5], in experiment [3] and in experiment [4].
